In PubChem BioAssay (NCATS):
Results filed as inconclusive are left out. The source made the active and inactive calls. The call rests on the fitted dose curve; in most records, active means well fitted inhibition curve with a large enough effect; inconclusive means small, poorly fitted or top-dose-only effect; inactive means no such curve, though single readings can be large or run the other way.

Assay: NS1 protein of Zika virus - qHTS assay to identify small molecule inhibitors in human HEK 293 cells (AID 1347053);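 further: plate controls were infected untreated cells for no effect and uninfected cells for full effect; nearly all actives have a fitted effect of over 55% in size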
Details: HEK293 ZIKV MR766 infection, NS1 TR-FRET, 24 h; series mostly up to 46.1 µM; activity change, negative = inhibition: at the top concentration
Outline: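 TR-FRET signal from two anti-ZIKV NS1 antibodies quantified NS1 in HEK 293 cells 24 h after MR766 infection at MOI = 0.5; compounds were added 1 h before virus. Uninfected cells and infected cells defined the NS1 normalization range.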

SMILES	activity change, negative = inhibition
CC1CCN(c2cc(N3CCN(C)CC3)ccc2NC(=O)c2cc(C#N)c[nH]2)CC1	12.8% (inactive)
Cn1c(=O)c(Oc2ccc(F)cc2F)cc2cnc(NC3CCOCC3)nc21	10.6% (inactive)
CNC(=O)[C@H](CC1=CN=C2C=CCC=C12)NC(=O)[C@@H](CC(=O)NO)CC(C)C	-6.34% (inactive)
Nc1ncnc2c1c(-c1cccc(OCc3ccccc3)c1)cn2C1CC(CN2CCC2)C1 (stereo unspecified)	5.11% (inactive)
C[C@@H](NC(=O)c1ncnc(N)c1Cl)c1ncc(C(=O)Nc2cc(C(F)(F)F)c(Cl)cn2)s1	3.62% (inactive)
O=C(NC[C@H](O)CO)c1ccncc1Nc1ccc(I)cc1F	0.643% (inactive)
COc1ccc2c(c1)c(C1=C(c3c[nH]c4ccccc34)C(=O)NC1=O)cn2CCCN(C)C	20.1% (inactive)
COc1c(C)cnc(Cn2cnc3c(Cl)nc(N)nc32)c1C	1.94% (inactive)
COc1cc2c(cc1OC)[C@@H]1Cc3ccc(OC)c(OC)c3CN1CC2	37% (inactive)
Oc1ccc(C=Cc2cc(O)cc(O)c2)cc1	-7.78% (inactive)
c1ccc(CNc2nc(N3CCOc4ccccc43)nc3c2CCCC3)cc1	1.76% (inactive)
N#CC(c1ccc(Cl)cc1)c1c(Cl)cc(-n2ncc(=O)[nH]c2=O)cc1Cl (stereo unspecified)	-20.9% (inactive)
CNC(=O)c1ccc2c(C(=Nc3cccc(CN(C)C)c3)c3ccccc3)c(O)[nH]c2c1	-22.4% (inactive)
CO[C@@H]1C(N(C)C(=O)c2ccccc2)C[C@H]2O[C@]1(C)n1c3ccccc3c3c4c(c5c6ccccc6n2c5c31)C(=O)NC4=O (stereo partly specified)	6.89% (inactive)
Cc1cc(-c2ncc(CC(=O)Nc3ccc(-c4cnccn4)cn3)cc2C)ccn1	1.73% (inactive)
O=C1CN2Cc3c(ccc(Cl)c3Cl)N=C2N1	4.21% (inactive)
